# Reference: the supplement of paper PMC6522484
# ± gives the standard deviation of the averaged measurements.
# Columns and labels:
# DLD1 [1] = assay: cell viability (CellTiter-Glo) relative to plate median (fraction of plate median); higher = more viable cells; conditions: 5 µM; treatment time 24 h; reporter: 7TFP
# How it was run: (§1)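 Colorectal cancer cells stably transduced with lentiviral TCF/Wnt firefly luciferase reporters were seeded in 384-well plates and dosed 24 h later with library compounds at a final 5 µM for 24 h. Firefly luciferase or CellTiterGlo luminescence was then read on a Tecan F500 from parallel plates. Signals were normalised per well to the plate median without log transformation, additively in webcellHTS2, and averaged over two independent replicates.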
# HCT116 = assay: as above; conditions: 5 µM; treatment time 24 h; reporter: TCF4/Wnt
# How it was run: as §1
# SW480 [2] = assay: as above; conditions: 5 µM; treatment time 24 h; reporter: 7TFP
# How it was run: as §1
# DLD1 [3] = assay: TCF/Wnt firefly luciferase reporter signal relative to plate median (fraction of plate median); higher = higher Wnt reporter signal; conditions: 5 µM; treatment time 24 h; reporter: 7TFP
# How it was run: as §1
# SW480 [4] = assay: as above; conditions: 5 µM; treatment time 24 h; reporter: 7TFP
# How it was run: as §1
compound,measurement,setting,value
C=CC[C@]1(O)CC[C@H]2[C@@H]3CCC4=CC(=O)CCC4=C3C=C[C@@]21C,cell viability,DLD1 [1],1.11 ± 0.16
same,cell viability,HCT116,0.961 ± 0.052
same,cell viability,SW480 [2],0.963 ± 0.081
same,TCF/Wnt firefly luciferase reporter signal,DLD1 [3],0.945 ± 0.078
same,TCF/Wnt firefly luciferase reporter signal,SW480 [4],0.9875 ± 0.00071
COc1ccc(C(=O)N2CCCC2=O)cc1,cell viability,DLD1 [1],1.01 ± 0.018
same,cell viability,HCT116,0.957 ± 0.025
same,cell viability,SW480 [2],1.045 ± 0.0071
same,TCF/Wnt firefly luciferase reporter signal,DLD1 [3],1.08 ± 0.021
same,TCF/Wnt firefly luciferase reporter signal,SW480 [4],1.07 ± 0.014
